Most compounds without a hit are left out; they make up all but 9.2% or so of the library.
FLuc modulator: counter-screen for miR-21 project: firefly luciferase inhibitors or activators; P08659; purified FLuc, Km substrates, luminescence inhibition; Potency, µM (highest dose often 57.5 µM), without a hit: top-dose activity change, negative = inhibition, most hits filed as inhibitors; hit rate 6.9% among 360,000;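 further: plate controls were vehicle for no effect and reference inhibitor for full effect; nearly all actives have a fitted effect of over 55% in size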
Target sequence (P08659 whole entry, looked up): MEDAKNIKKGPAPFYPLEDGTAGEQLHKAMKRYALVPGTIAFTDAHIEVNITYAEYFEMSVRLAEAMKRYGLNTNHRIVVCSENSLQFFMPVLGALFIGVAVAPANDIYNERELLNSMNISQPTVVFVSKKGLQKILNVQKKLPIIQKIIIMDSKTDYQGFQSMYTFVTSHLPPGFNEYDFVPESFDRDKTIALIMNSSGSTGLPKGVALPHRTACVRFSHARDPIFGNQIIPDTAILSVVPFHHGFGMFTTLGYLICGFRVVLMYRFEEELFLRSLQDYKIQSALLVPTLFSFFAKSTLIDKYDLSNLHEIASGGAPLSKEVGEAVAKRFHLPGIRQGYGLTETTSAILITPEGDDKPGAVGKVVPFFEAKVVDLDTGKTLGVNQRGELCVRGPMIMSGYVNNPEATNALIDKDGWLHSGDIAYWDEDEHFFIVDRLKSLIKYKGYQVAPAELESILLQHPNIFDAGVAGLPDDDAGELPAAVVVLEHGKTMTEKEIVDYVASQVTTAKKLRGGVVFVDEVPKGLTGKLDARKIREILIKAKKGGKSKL
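Purified P. pyralis luciferase (10nM final) with 10uM D-luciferin and 10uM ATP (Km levels) in 50mM Tris acetate pH 7.5, 10mM Mg acetate, 0.01% Tween-20, 0.05% BSA; qHTS 6-point titration, ~60 µM downward; luminescence read.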
NPC1 promoter act: NPC1 promoter activation. AID 485313. Potency, µM (highest dose often 9.22 µM), without a hit: at the highest dose activation, usual class: activators. Huh7 NPC1 promoter luciferase reporter, 24 h. hit rate 2.4% among 320,000; further: % of control where 0% means no effect; nearly all actives have a fitted effect of over 60% in size
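Luciferase expression driven by the NPC1 promoter was measured in stably transfected Huh7 cells after a 24 h compound incubation, using a luciferase reagent and a luminescence read.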
ELG1 repair inh: ELG1-dependent DNA repair inhibition; HEK293T ELG1-luciferase reporter, luminescence, 16 h; DNA damage induced by 5-fluorouridine; Potency, µM (titrated, usually from 46.1 µM), without a hit: at the top dose activity change, negative = inhibition, hits mostly inhibitors; hit rate 2.3% among 330,000; AID 504467; further: on the % scale 0 is the no-effect control and ±100 the full control effect; nearly all actives have a fitted effect of over 55% in size
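Cells (2,000 per well) received 5-fluorouridine plus test compound or DMSO and were incubated 16 hr at 37 °C, 5% CO2. Luciferase activity was read by luminescence 30 min after ONE-Glo addition; signal suppression marked inhibition of damage-induced ELG1 function.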
SMN2 splice enh: enhancers of SMN2 splice variant expression. Potency, µM (highest dose often 46.1 µM), without a hit: at the top dose activity change, positive = activation, most hits filed as activators. HEK293 SMN2-luciferase splicing reporter, luminescence, 30-36 h. AID 1458. hit rate 2.8% among 210,000; further: % of control where 0% means no effect; nearly all actives have a fitted effect of over 55% in size
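qHTS luciferase splicing reporter: luminescence rises when SMN2 exon 7 is included in transfected HEK293 cells. Compound exposure lasted 30-36 h at 37C, with 4.5 mM final sodium butyrate as control, followed by a ONE-Glo read.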
ELG1 genotoxic: induces genotoxicity in HEK293T cells with luciferase-tagged ELG1; Potency, µM (highest dose often 46 µM), for inactives: top-dose activity change, positive = activation, hits mostly activators; AID 504466; hit rate 1.3% among 330,000; HEK293T ELG1-luciferase reporter, luminescence, 16 h; further: % of control where 0% means no effect; nearly all actives have a fitted effect of over 60% in size
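Step 1: seed 2,000 HEK293T ELG1-luciferase cells per well. Step 2: add compound or DMSO, incubate 16 hr at 37 °C. Step 3: ONE-Glo, 30 min at room temperature, read luminescence.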
Rab9 prom act: Rab9 promoter activation; hit rate 2.8% among 320,000; Huh7 Rab9 promoter-luciferase reporter, luminescence, 24 h; AID 485297; Potency, µM (doses to about 9.22 µM), inactives show at the highest dose activation, negative = inhibition, actives largely listed as activators; further: % of control where 0% means no effect; nearly all actives have a fitted effect of over 60% in size
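Huh7 cells stably carrying Rab9 promoter–luciferase reporter, plated 1500 cells/well, compound added after 2 h and incubated 24 h at 37 °C; luciferase luminescence then read after 10 min with detection reagent.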
Numbers without * were called inactive; ? = inconclusive; . = no result given; [ ] = another dose, or the depositor's remark. The call rests on the fitted dose curve; in most records, active means well fitted curve in the direction sought with a large enough effect; inconclusive means small, poorly fitted or top-dose-only effect, or another doubt; inactive means no such curve, though single readings can be large; an effect the other way counts as inactive or inconclusive. Potency means the concentration at half of the fitted maximal effect.

SMILES	FLuc modulator	NPC1 promoter act	ELG1 repair inh	SMN2 splice enh	ELG1 genotoxic	Rab9 prom act
COC(=O)CSc1nnc(-c2ccc(OC)cc2OC)o1	21.3µM*	3.3%	16.3%	-0.8%	5.6%	-0.6%
COc1cccc(C2CC(c3cccs3)=NN2S(C)(=O)=O)c1 (centres undefined)	0.3%	5.1%	-8.3%	33.0%	2.7%	8.8%
CCn1c(C(=O)N2CCc3ccccc3C2)cc2oc3ccccc3c21	?	2.0%	?	-11.1%	-5.7%	-0.1%
Cn1c(O)c(N=NC(=O)c2cc(-c3cccs3)nc3ccccc23)c2ccccc21	2.69µM*	2.7%	14.6µM*	-26.5%	-8.8%	-1.8%
CC(C)c1ccc(NC(=O)C2CC3CCC2C3)cc1 (centres undefined)	10.7µM*	3.55µM*	?	.	20.6µM*	3.16µM*
Cc1nc(C)c(-c2csc(Nc3ccc(F)cc3)n2)s1	?	11.7%	?	-18.8%	23.1%	?
CCOCC(=O)Nc1ccc(S(=O)(=O)NCC2CCCO2)cc1 (centres undefined)	-0.5%	-1.7%	-18.1%	.	-1.8%	4.6%
COc1cc(C(=O)NCCSc2ccccc2)cc(OC)c1OC	-14.8%	4.7%	-3.5%	.	-1.4%	9.1%
Cn1c(CNC(=O)c2ccccc2F)nnc1SCc1nc2ccccc2c(=O)[nH]1	-1.0%	-1.4%	8.6%	-2.8%	-4.1%	-8.0%
COc1ccc(-c2noc(Cc3ccccc3OC)n2)cc1	?	24.3%	?	-11.8%	?	22.1%
O=C(Nc1nc2ccccc2s1)c1ccc(OCC2CCCO2)cc1 (centres undefined)	0.757µM*	3.16µM*	?	.	?	0.398µM*
O=C(Nc1ccc(N2CCOCC2)c(Cl)c1)c1ccccc1F	9.53µM*	3.16µM*	?	23.8%	5.17µM*	3.55µM*
Cc1ccc(C)c(NC(=O)C(=O)NCC2CCCN2S(=O)(=O)c2cccs2)c1 (centres undefined)	0.9%	2.3%	?	.	-4.3%	-1.1%
CCc1cccc(N2C(=O)N(Cc3c(F)cccc3Cl)c3ccccc3S2(=O)=O)c1	2.0%	.	.	.	.	.
Brc1ccc(-c2nnc(-c3ccco3)o2)cc1	8.49µM*	3.16µM*	?	.	?	3.98µM*
COc1cc(-c2nc(S(=O)(=O)c3ccc(Br)cc3)c(N3CCOCC3)o2)cc(OC)c1OC	-1.6%	.	.	.	.	.
O=[N+]([O-])c1cccc(-n2nncc2-c2ccccc2)c1	-0.5%	-0.9%	-0.5%	.	1.8%	6.8%
Cc1ccc(-c2cc(C(=O)Oc3ccccc3)c3cc(C)ccc3n2)cc1	21.3µM*	.	.	0.0%	.	.
Cc1ccc(C(=O)COC(=O)c2ccc(O)cc2)cc1	10.7µM*	?	?	.	?	3.16µM*
Cc1[nH]c(N=Nc2ccccc2)nc1N=Nc1ccccc1	6.01µM*	0.0%	?	.	8.1%	-4.4%
O=C(Nc1cccc(-n2cnnn2)c1)c1ccco1	-4.0%	-0.7%	?	4.8%	0.0%	3.8%
COc1ccccc1CNC(=O)c1cnn2c(C)c(Cc3ccc(F)cc3)c(C)nc12	2.4%	.	.	.	.	.
NC(=O)c1cc(-c2csc(-c3cccnc3)n2)ccc1O	?	24.3%	?	.	3.6%	3.7%
COc1ccccc1OCCNC(=O)Nc1ccc(Br)cc1	2.4%	0.3%	-7.4%	10.5%	-3.4%	-2.1%
Cc1ccccc1OCC(=O)N(Cc1ccco1)c1c(N)n(Cc2ccccc2)c(=O)[nH]c1=O	-2.7%	-0.3%	19.9%	.	-5.3%	-3.6%
SMILES	FLuc modulator	NPC1 promoter act	ELG1 repair inh	SMN2 splice enh	ELG1 genotoxic	Rab9 prom act
CN(C)C(CNC(=O)c1cccc(S(=O)(=O)NCc2ccccc2)c1)c1ccco1 (centres undefined)	0.6%	-0.2%	1.8%	.	-1.4%	-3.9%
COc1ccc(C(=O)Nc2cc(C)c(NC(=O)c3ccccn3)cn2)cc1	1.07µM*	?	?	.	2.5%	?
CC(Oc1ccc(Cl)cc1Cl)C(=O)Nc1cccc(O)c1 (centres undefined)	16.9µM*	-0.4%	?	-0.5%	16.7%	-4.4%
CC(C)c1ccc(NC(=O)c2cc3c(=O)oc4ccccc4c3s2)cc1	-5.5%	.	.	3.1%	.	.
CCN(CC)CC#CCC(C)(c1ccccc1)c1ccccc1	-1.1%	-0.2%	-21.9%	-5.9%	-6.1%	-2.6%
Cc1ccc(NC(=O)CN(CCc2ccccc2)S(C)(=O)=O)cc1	0.2%	-0.8%	-22.5%	.	-4.5%	-1.5%
Cc1ccc(-n2ncc3c(Nc4cccc(C(F)(F)F)c4)ncnc32)cc1C	15.1µM*	.	.	.	.	.
CC(C)(C)OC(=O)n1cc(/C=N/NC(=O)c2ccco2)c2ccccc21	9.53µM*	21.7%	?	.	8.0%	16.8%
CNC[C@H]1Oc2c(NC(=O)c3ccc(-c4nccs4)cc3)cccc2C(=O)N([C@@H](C)CO)C[C@@H]1C	.	.	12.0%	.	2.2%	.
CCOC(=O)c1c(NC(=O)c2c(-c3ccccc3)noc2C)sc(C)c1-c1ccccc1	-1.5%	-10.6%	13.2%	0.708µM*	-8.7%	21.3%
COc1ccc(-c2noc(Cc3cccs3)n2)cc1	5.36µM*	?	?	17.2%	?	2.82µM*
CCOc1ccc(N=C(/C(C(=O)C(=O)N2CCOCC2)=C(/O)c2ccccc2)c2ccccc2)cc1	?	3.98µM*	?	.	?	?
CCC(CC)COC(=O)C1=C(C)NC(=O)NC1c1ccc2c(c1)OCO2 (centres undefined)	0.8%	2.9%	-17.5%	.	-0.4%	0.0%
COc1ccccc1NC(=O)c1c[nH]c2ccccc12	21.3µM*	?	?	.	?	26.5%
CN(C)/C=N/c1ncc(C(=O)c2ccc(Cl)cc2Cl)s1	-11.0%	6.2%	0.4%	-19.6%	1.0%	14.5%
CCOC(=O)c1sc(NC(=O)CSc2nccn2C)nc1C	?	?	?	.	20.6µM*	?
Cc1ccc(NC(=O)CCn2cccn2)cc1Cl	-7.5%	.	.	.	.	.
O=c1c2c(-c3ccc(Cl)cc3)ccnc2[nH]n1-c1ccccc1	-14.0%	.	.	4.6%	.	.
CCOc1cc(C2CC(=O)Nc3c2c(C)nn3-c2nc(C)cc(C)n2)ccc1O (centres undefined)	3.0%	.	.	.	.	.
COc1ccc(-n2nnc(-c3nc(-c4cccs4)no3)c2N)cc1	-5.6%	.	.	.	.	.
O=C(COC(=O)c1cccnc1Cl)c1ccc(OC(F)F)cc1	5.36µM*	-0.8%	2.8%	1.4%	0.3%	8.0%
c1ccc2c(CCNc3ncnc4nc[nH]c34)c[nH]c2c1	?	-15.1%	6.51µM*	-32.2%	-6.3%	-12.5%
Cc1ccc(S(=O)(=O)Nc2ccc(NC(=O)c3cccs3)cc2)cc1	-4.1%	-5.6%	?	11.2µM*	-3.8%	-1.7%
